According to PubChem BioAssay:
The source made the active and inactive calls.

Tests used:
[1] = system: PRMT1 (protein arginine N-methyltransferase 1); test: PRMT1 binders on small-molecule microarrays, primary screen, biochemical, small-molecule microarray, 635 nm fluorescence (AID 1088); conditions: small-molecule microarray binding, higher = more signal;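 note: binding of Prmt1 protein to compounds spotted on small-molecule microarray slides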
[2] = yeast growth modulation, basal conditions, primary screen, YJM789 clinical isolate, OD600, 24 h (AID 1089);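 note: growth of clinical yeast isolate S. cerevisiae YJM 789 seeded 1000 cells per well; test concentration not given here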; conditions: S. cerevisiae YJM789 growth, higher = more signal, called active from +8 up or from −8 down
[3] = fission yeast growth modulation, primary screen, strain 972, OD600, 24 h, no modulator (AID 1090);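 note: basal condition with compound alone and no growth modifier present; test concentration not given here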; conditions: S. pombe 972 growth, higher = more signal, called active from +8 up or from −8 down
[4] = S. cerevisiae growth modulation with rapamycin, primary screen, strain BY4716, OD600, 96 h (AID 1091); conditions: higher = more signal, called active from +8 up or from −8 down; note: test concentration not given here
[5] = biological target: Torsin-1A-interacting protein 2 (Homo sapiens) (UniProt Q8NFQ8); test: LULL1 binders on small-molecule microarray, primary screen, cell lysate, human LULL1 lysate, 635/667 nm fluorescence (AID 1092); conditions: hLULL1 lysate binding, 635 nm fluorescence, higher = more signal;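 note: probe is lysate of COS7 cells overexpressing human LULL1; score merges per-feature 667 nm fluorescence with signal-to-noise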
[6] = E. coli growth modulation, two-sided OD650, primary screen, E. coli filamentation project, strain DRC41, 24 h (AID 1093); conditions: OD650, 24 h, higher = more signal, called active from +8 up or from −8 down;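 note: MC1000 strain lacking acrAB efflux and sulA so SOS filamentation is blocked; test concentration not given here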
[7] = small-molecule microarray binders of probe aLefty2, primary screen, biochemical, biotinylated probe, 635/667 nm fluorescence (AID 1094); conditions: higher = more signal;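 note: score merges spot fluorescence near 667 nm with spot signal-to-noise ratio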
[8] = system: Noggin (protein binding on small-molecule microarray); test: Noggin binders on small-molecule microarray, primary screen, biochemical, 635/667 nm fluorescence (AID 1095); conditions: 635 nm fluorescence, higher = more signal;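 note: score merges 667 nm feature fluorescence with signal to noise over triplicate slides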
[9] = biological target: Neurogenic locus notch homolog protein 3 (Homo sapiens) (UniProt Q9UM47); test: NOTCH3 binders on small-molecule microarray, primary screen, biochemical, 635/667 nm fluorescence (AID 1096); conditions: NOTCH3 binding, 635 nm fluorescence, higher = more signal
[10] = small-molecule microarray binders of probe aEGFR, primary screen, biochemical, biotinylated probe, 635/667 nm fluorescence (AID 1097); conditions: higher = more signal;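 note: probe is a biotinylated anti-EGFR antibody binding compounds printed on slides; score combines fluorescence near 667 nm and signal to noise of each spot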

Torsin-1A-interacting protein 2 (Homo sapiens), sequence (Q8NFQ8 whole entry, looked up): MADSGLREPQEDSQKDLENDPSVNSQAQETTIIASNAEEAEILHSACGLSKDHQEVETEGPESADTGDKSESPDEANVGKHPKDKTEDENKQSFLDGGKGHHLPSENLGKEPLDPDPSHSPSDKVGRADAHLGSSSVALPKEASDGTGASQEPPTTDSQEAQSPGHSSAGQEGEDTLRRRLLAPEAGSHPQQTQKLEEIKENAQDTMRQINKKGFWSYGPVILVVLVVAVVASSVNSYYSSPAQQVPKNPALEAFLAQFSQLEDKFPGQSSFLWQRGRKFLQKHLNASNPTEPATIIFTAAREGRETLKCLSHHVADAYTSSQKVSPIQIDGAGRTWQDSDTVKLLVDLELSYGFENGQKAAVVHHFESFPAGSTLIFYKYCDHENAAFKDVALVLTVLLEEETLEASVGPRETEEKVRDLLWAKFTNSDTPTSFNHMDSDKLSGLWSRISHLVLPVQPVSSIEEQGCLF
Neurogenic locus notch homolog protein 3 (Homo sapiens), sequence (Q9UM47 whole entry, looked up): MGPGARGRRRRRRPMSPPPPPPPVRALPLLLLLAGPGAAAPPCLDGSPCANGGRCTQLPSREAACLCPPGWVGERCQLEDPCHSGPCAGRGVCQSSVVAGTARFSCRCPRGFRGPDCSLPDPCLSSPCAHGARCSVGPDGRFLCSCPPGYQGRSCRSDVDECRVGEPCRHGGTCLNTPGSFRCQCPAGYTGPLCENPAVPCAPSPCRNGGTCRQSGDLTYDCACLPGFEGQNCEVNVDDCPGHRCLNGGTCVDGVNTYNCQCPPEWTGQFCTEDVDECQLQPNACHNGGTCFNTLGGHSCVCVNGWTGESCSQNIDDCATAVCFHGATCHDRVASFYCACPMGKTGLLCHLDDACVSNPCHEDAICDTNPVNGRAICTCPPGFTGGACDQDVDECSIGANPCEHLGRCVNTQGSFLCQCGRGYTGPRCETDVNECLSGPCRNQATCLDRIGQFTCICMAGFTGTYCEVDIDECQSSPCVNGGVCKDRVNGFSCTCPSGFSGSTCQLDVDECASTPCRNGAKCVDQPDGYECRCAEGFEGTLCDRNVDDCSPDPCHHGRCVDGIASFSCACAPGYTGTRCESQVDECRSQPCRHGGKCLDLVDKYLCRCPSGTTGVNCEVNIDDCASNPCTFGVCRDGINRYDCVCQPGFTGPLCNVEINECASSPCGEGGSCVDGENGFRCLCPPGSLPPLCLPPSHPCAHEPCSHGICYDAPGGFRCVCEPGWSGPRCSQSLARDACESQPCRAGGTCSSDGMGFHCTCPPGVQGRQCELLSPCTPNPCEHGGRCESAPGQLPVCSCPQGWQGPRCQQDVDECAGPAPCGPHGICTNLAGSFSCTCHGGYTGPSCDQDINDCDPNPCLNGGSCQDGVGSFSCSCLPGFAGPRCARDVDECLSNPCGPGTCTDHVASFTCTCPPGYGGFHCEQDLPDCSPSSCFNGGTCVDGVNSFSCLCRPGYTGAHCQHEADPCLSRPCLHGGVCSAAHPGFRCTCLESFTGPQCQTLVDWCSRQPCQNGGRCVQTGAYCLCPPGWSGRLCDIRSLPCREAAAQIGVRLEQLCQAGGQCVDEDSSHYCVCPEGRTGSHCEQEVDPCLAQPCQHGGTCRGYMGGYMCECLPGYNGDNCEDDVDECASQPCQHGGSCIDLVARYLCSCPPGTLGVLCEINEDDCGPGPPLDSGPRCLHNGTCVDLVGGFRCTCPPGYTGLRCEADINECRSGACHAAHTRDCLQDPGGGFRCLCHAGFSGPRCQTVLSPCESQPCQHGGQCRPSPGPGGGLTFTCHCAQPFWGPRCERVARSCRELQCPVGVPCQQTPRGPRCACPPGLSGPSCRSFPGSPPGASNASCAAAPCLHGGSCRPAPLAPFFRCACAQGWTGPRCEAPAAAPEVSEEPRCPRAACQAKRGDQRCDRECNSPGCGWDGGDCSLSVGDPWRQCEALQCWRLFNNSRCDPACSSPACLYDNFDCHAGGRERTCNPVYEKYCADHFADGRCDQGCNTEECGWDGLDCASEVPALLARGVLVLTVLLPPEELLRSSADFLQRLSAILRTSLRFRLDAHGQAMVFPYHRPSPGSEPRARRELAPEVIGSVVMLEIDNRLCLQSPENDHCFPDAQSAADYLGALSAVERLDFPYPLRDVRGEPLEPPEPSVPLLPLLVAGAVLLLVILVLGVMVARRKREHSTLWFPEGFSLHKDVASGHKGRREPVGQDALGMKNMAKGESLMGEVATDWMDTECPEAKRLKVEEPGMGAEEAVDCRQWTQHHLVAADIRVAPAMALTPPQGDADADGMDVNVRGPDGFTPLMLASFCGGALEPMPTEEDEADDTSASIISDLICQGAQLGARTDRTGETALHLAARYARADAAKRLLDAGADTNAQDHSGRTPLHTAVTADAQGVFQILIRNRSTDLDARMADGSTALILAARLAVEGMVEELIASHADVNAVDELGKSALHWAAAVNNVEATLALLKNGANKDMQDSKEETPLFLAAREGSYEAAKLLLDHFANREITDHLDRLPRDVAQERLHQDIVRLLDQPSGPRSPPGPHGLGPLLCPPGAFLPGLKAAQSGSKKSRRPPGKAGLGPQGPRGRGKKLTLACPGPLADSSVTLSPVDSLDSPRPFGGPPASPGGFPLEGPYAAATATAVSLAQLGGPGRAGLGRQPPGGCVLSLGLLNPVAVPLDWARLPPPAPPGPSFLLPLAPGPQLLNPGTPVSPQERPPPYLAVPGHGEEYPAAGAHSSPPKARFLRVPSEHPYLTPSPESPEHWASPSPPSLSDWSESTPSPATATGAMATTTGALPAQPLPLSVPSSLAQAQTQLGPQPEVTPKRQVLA

Row | SMILES | composite z-score [1] | z-score [2] | z-score [3] | z-score [4] | composite z-score [5] | z-score [6] | composite z-score [7] | composite z-score [8] | composite z-score [9] | composite z-score [10]
1 | COC(=O)[C@@]1(Cc2ccc(F)cc2)[C@H]2c3cc(C(=O)N(C)C)n(CC4CC4)c3C[C@H]2CN1C(=O)c1ccccc1 | 1.45 | 0.712 (inactive) | 0.877 (inactive) | 2.49 (inactive) | 3.57 | -0.334 (inactive) | 1.41 | 0.506 | 1.06 | 0.973
2 | COC(=O)[C@@]1(Cc2ccc(OC)cc2)[C@H]2c3cc(C(=O)N4CCCC4)n(Cc4ccsc4Br)c3C[C@H]2CN1C(=O)c1ccccc1 | -0.356 | -0.168 (inactive) | 0.0021 (inactive) | -0.887 (inactive) | 2.91 | -0.29 (inactive) | 0.498 | -0.0969 | 0.855 | 0.122
3 | CC(C)C(=C=CC[C@@H](O)c1ccccc1OCCO)CCO | 0.895 | -2.18 (inactive) | -17.8 (active) | -2.09 (inactive) | -0.559 | 0.364 (inactive) | -0.0998 | 0.315 | 0.428 | -0.096
4 | COc1cc2c(cc1O)C=[N+](Cc1cccc(OC(F)(F)F)c1)CC2 | 0.224 | -1.65 (inactive) | -3.24 (inactive) | -1.98 (inactive) | 0.319 | -1.31 (inactive) | -0.103 | -0.0304 | -0.0987 | -0.171
5 | COc1ccc(C(O)C2C=CC3C(=O)NC(=O)C3N2Nc2ccccn2)c2ccccc12 (stereo not given) | -0.385 | -0.327 (inactive) | -0.0861 (inactive) | 0.188 (inactive) | 1.02 | -0.794 (inactive) | -0.132 | -0.127 | 0.223 | -0.107
6 | C=C(COC)/C(=C/C[C@@H](OC(C)=O)c1ccc(CO)o1)c1cnc2ccccc2c1 | 1.54 | 1.17 (inactive) | -0.721 (inactive) | 0.951 (inactive) | 0.612 | 1.27 (inactive) | 0.0624 | 1.72 | 1.04 | 0.0821
7 | NC(=O)[C@@H]1[C@H]2C(=O)O[C@H](c3ccccc3)[C@H](c3ccccc3)N2[C@H](c2ccc(O)cc2)[C@@]12C(=O)Nc1ccc(C#CC3(O)CCCCCC3)cc12 | 0.454 | 0.505 (inactive) | -0.133 (inactive) | 0.639 (inactive) | 2.14 | -0.441 (inactive) | -0.072 | -0.6 | -0.395 | -0.178
8 | COC(=O)[C@@]1(Cc2ccc(F)cc2)[C@H]2c3cc(C(=O)N(C)C)n(Cc4nc5ccccc5[nH]4)c3C[C@H]2CN1C(=O)c1ccccc1 | 0.173 | 0.37 (inactive) | 0.821 (inactive) | -0.444 (inactive) | 3.36 | -0.373 (inactive) | 0.341 | -0.138 | 1.08 | 0.191
9 | C=CCN(Cc1ccccc1)C(=O)C(c1cccs1)N(CCOCCO)C(=O)/C=C\C(=O)O (stereo not given) | -0.785 | -2.16 (inactive) | 0.0374 (inactive) | -1.01 (inactive) | 1.2 | 2.25 (inactive) | -0.0555 | -2.41 | -1.7 | -0.329
10 | CCCCC(O)C1C=CC2C(=O)N(c3ccccc3)C(=O)C2N1Nc1ccccc1F (stereo not given) | 1.11 | -0.0377 (inactive) | -0.579 (inactive) | 1.03 (inactive) | 2.99 | -0.825 (inactive) | 0.648 | -0.0787 | 0.818 | 0.159
11 | CCCC=C(CCC)[C@@H](NS(=O)(=O)c1cccs1)c1ccc(C(=O)OC)cc1 | 0.946 | 0.212 (inactive) | -1.19 (inactive) | 0.602 (inactive) | 3.43 | -0.0839 (inactive) | -0.0375 | -0.213 | 0.882 | -0.11
12 | CCCCC(=C=CC[C@@H](O)c1ccccc1OCCO)CCO | -0.144 | 0.598 (inactive) | -0.424 (inactive) | -0.374 (inactive) | 1.06 | 0.205 (inactive) | -0.192 | 0.201 | -0.0525 | -0.199
13 | COc1ccc([C@H]2C[C@H]3C(Br)=C[C@@H]2C(=O)[C@]32CO2)cc1 | -0.431 | 0.29 (inactive) | -3.66 (inactive) | -0.417 (inactive) | -0.807 | 1.7 (inactive) | -0.0561 | 0.101 | -0.282 | -0.217
14 | C=CCOC(=O)[C@@H]1[C@H]2C(=O)O[C@H](c3ccccc3)[C@H](c3ccccc3)N2[C@H](c2ccc(OCCOC(=O)[C@@H]3C[C@@H]4C(=O)N[C@@H](CCCCN(C)C)C(=O)N4[C@@H]3c3ccc(O)cc3)cc2)[C@@]12C(=O)Nc1ccc(I)cc12 | 1.51 | 0.767 (inactive) | -0.858 (inactive) | 1.51 (inactive) | 2.95 | -0.907 (inactive) | -0.119 | 1.24 | 1.11 | 0.0727
